According to PubChem BioAssay AID651567 (National Center for Advancing Translational Sciences (NCATS), 2012):
The whole screen tested about 1,200 compounds, of which about 10 (0.8%) were called active. About 4% were inconclusive and are not listed. This excerpt belongs to a sample that is enriched for actives. Values without a mark were called inactive. Calls follow the shape of the dose curve; as a rule, active = well fitted inhibition curve with a large enough effect; inconclusive = small, poorly fitted or top-dose-only effect; inactive = no such curve, though single readings can be large or run the other way.

Test: qHTS Assay to Find Inhibitors of Chronic Active B-Cell Receptor Signaling: Hit Validation in OCI-Ly3 Assay
Conditions: OCI-Ly3 IkB-luciferase reporter, Chroma-Glo luminescence, 4 h; series mostly up to 46.1 µM; activity change, negative = inhibition: at the top concentration
From the text: Diffuse large B-cell lymphoma (DLBCL) is the most common category of non-Hodgkin lymphoma, with ~20,000 new cases per year in the United States. DLBCL should be regarded as a collection of different neoplasms. Microarray gene expression analysis has defined two principal types of DLBCL, named for their similarity to normal B cell stages or activation states: a germinal center B-cell (GCB) type, and an activated B-cell (ABC) type. In ABC-DLBCL, a constitutive high-level activity of the NF-kappaB family of transcription factors has been observed (1) and NF-kappaB target genes are more highly expressed in ABC primary tumors than in GCB tumors. Functional studies have shown a constitutive high-level activity of the IkappaB (inhibitor of kappa-B) kinase (IKK) complex. […] Further analysis of DLBCL primary tumors for NF-kappaB target gene expression imply that although CARD11 is required for constitutive IKK activity in all ABC-DLBCL lines, mutations in CARD11 may be the root cause of IKK activation only in lines or tumors with such mutations. In other words, CARD11 mutations may explain NF-kappaB activation in only 10% of ABC-DLBCL cases. […] This process has been termed 'chronic active BCR signaling' (CABS). The goal of this screen is to find small-molecule inhibitors of the CABS pathway found in ABC-DLBCL lines using a cell-based assay that measures IkappaBalpa stability, which has already been extensively validated in the OCI-Ly3 line (PubChem AID:445; REF: 4). […] Hits from the primary screen were tested in this selectivity secondary assay. NIH Molecular Libraries Probe Production Network [MLPCN] NIH Chemical Genomics Center [NCGC] MLPCN Grant: R03 DA031086 PI Name: Dr. R. Eric Davis
Cells were seeded in 1536-well plates at 5000 cells/3ul in IMDM medium containing 0.5% FBS, w/o phenol red, L-glutamine, 25 mM HEPES, 3 mg/ml sodium bicarbonate. After centrifugation for 1 min. at 1000 rpm, 23 nl of compounds or DMSO were delivered to each well using a pin tool. Then 1ul 80ng/ml doxycycline was dispensed into white solid 1536-well plates and the plates were incubated at 37C/5% C02 in a cell incubator for 4 hrs. Then 4 ul Chroma-Glo luminescent substrate mix (Promega) was added to each well. The plate was incubated at R.T. for 10-15 min. The plates were measured on a ViewLux plate reader for green luminescence (540/20 nm filter) and red luminescence (618/8 nm filter). The green and red luminescent signals were corrected for red and green luminescence filter overlap using previously determined filter calibration constants (determined using the procedure outlined in the Promega Technical Manual). The %Activity was determined from the ratio of corrected green/red luminescent values. Green luminescent and ratio %Activity was determined by normalizing to the difference in signal between basal cells (0% Activity) and cells incubated with 10 uM of the proteasome inhibitor MG-132 (100% Activity). Red luminescent %Activity was normalized to the difference between red luminesence in basal cells (0%Activity) and zero luminescence (-100% Activity). Concentration-response curves were fitted to the signals arising from the green luminescence (I-kappa-B-alpha-luciferase fusion; IkB-luc) and the red luminescence (unfused luciferase; luc) as well as the calculated ratio. The concentration-effect curves were then classified based on curve quality (r2), response magnitude and degree of measured activity. Compounds were then categorized based on their concentration-response curves for all three datasets (Ikb-luc, luc and ratio).
% is scaled to controls: 0 for no effect and ±100 for the full control effect; potency is read from the fitted curve at half-maximal effect.

SMILES	activity change, negative = inhibition [%]	Potency
Cc1ccc2nc(SCC(=O)Nc3cc(C(F)(F)F)ccc3N3CCOCC3)[nH]c2c1	-7.54	
COc1ccc(OC)c(C2C3=C(COC3=O)Nc3cc4c(cc32)OCO4)c1 (stereo not drawn)	-1.69	
COc1ccc(Nc2nc(N)nc(CCl)n2)cc1	0.223	
O=C(CSc1cccc[n+]1[O-])c1cc(Cl)ccc1Cl	-6.48	
COc1ccc(COC(=O)C2=C(C)NC(=O)NC2c2cc(Br)c(O)c(OC)c2)cc1 (stereo not drawn)	0.378	
COc1ccc(-c2cc(C(F)(F)F)n3nc(C(=O)NCCCn4ccnc4)cc3n2)cc1	-0.239	
COc1ccc(CCNC(=O)Cn2c(=O)cnc3ccccc32)cc1	-0.695	
Cc1noc(C)c1COc1ccc(CC(=O)NCc2ccccc2)cc1	-1.46	
C#CCOc1ccc(C2C3=C(COC3=O)Nc3cc4c(cc32)OCO4)cc1OC (stereo not drawn)	-3.1	
Cc1cc2nc(/C=C/c3cccnc3)[nH]c2cc1C	-2.38	
COC(=O)[C@@H]1[C@@H](C#N)C2(c3ccccc3-c3ccccc32)N(c2ccc(Cl)cc2)N1C#N	0.249	
ClCc1nc2ccccc2c2ccccc12		13 µM (active)
CCOc1cc(/C=C2\CN(C)C/C(=C\c3ccc(O)c(OCC)c3)C2=O)ccc1O	-16.9	
COC(=O)Nc1nc(-c2ccccc2)c(C(=O)c2ccc(Cl)cc2)s1	-1.03	
Oc1ccc(-c2nnc(Nc3cccc(O)c3)c3ccccc23)cc1	-1.7	
CCN(CC)c1ccc(-c2nn3c(-c4ccccc4OC)nnc3s2)cc1	-2.37	
COc1cccc(C2NC(=S)NC(C)=C2C(=O)c2ccccc2)c1OC (stereo not drawn)	-1.95	
COc1cc(C2Nc3ccccc3C(=O)N2c2ccc(Cl)cc2)c(Cl)cc1OCC(=O)O (stereo not drawn)	0.262	
NC(=S)N/N=C1\CC(c2ccc3c(c2)OCCCO3)Oc2ccc(F)cc21 (stereo not drawn)	-4.5	
Fc1cccc2sc(Nc3nnc(-c4ccccc4)o3)nc12	21.3	
Oc1ccccc1/C=N/Nc1ccnc(SCc2ccccc2)n1	0.375	
CCCCC[C@H](O)/C=C/[C@@H]1[C@@H](CCCCCCC(=O)O)[C@@H](O)C[C@H]1O	-1.13	
Cc1nnc2sc(-c3csc4c3CCCC4)nn12	-0.641	
O=C(COc1ccc(C(=O)c2ccc(F)cc2)cc1)NCc1ccc(F)cc1	-2.37	
Cc1c(C(=O)OCC(C)C)[nH]c2c1C(=O)CC(c1cccs1)C2 (stereo not drawn)	-0.184	
Cc1cc(C)c2nc3sc(C(=O)N4CCOCC4)c(N)c3cc2c1	-8.28	
CCOc1ccc(C(=O)NC(=S)Nc2cccc(S(=O)(=O)NC3=NCCC3)c2)cc1	-4.42	
COc1cccc(Nc2sc(C(=O)c3ccc(Cl)cc3)c(N)c2C(=O)NCc2ccc(C)cc2)c1	-1.56	
